These results are taken from PubChem BioAssay AID1851 (National Center for Advancing Translational Sciences (NCATS), 2009).

The structures appear in SMILES notation. Values joined by “and” are separate entries in the source; they are usually repeats but may differ in a detail not shown here. Equal values may be shown once. Hit rate of the full screen: of about 16,000 compounds, about 2,600 (16%) were called active. Roughly 20% stayed inconclusive and do not appear here. The call rests on the fitted dose curve; in most records, active means well fitted curve in the direction sought with a large enough effect; inconclusive means small, poorly fitted or top-dose-only effect, or effect the other way; inactive means no such curve, though single readings can be large or run the other way. A selection follows. Some structures have more than one record in an assay (separate samples or runs), and their calls can disagree.
On the % scale 0 is the no-effect control and ±100 the full control effect.

Sequence of Cytochrome P450 2D6 (Homo sapiens) (P10635 whole entry, looked up): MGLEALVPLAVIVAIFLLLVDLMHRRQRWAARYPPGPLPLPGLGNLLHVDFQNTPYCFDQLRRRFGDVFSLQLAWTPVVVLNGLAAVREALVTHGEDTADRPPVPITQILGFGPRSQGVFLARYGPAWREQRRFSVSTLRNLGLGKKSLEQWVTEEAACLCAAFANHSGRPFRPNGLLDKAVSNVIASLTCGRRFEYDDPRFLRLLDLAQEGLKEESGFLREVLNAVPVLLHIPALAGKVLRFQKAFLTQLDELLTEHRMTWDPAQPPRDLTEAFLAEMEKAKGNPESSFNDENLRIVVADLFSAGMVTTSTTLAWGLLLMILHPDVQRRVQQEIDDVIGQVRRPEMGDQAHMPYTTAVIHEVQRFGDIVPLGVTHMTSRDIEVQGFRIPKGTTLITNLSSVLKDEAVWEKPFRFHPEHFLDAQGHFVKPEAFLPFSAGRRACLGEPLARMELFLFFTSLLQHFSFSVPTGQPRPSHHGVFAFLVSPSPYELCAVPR

This experiment has as its target Cytochrome P450 2D6 (Homo sapiens) (UniProt P10635). Nature of the experiment: Cytochrome panel assay with activity outcomes. The note with it: recombinant CYP, pro-luciferin dealkylation, luminescence, p450-cyp2d6; series mostly up to 57.1 µM.
In the case of `CC(C)(C)C(=O)NC(=S)NCCc1ccccc1`, the AC50 entry is “inactive”.

Take `Cc1ccc(S(=O)(=O)N[C@H]2COC(=O)C/C=C\[C@H](C)[C@@H](NS(=O)(=O)c3ccc(C)cc3)COC(=O)C/C=C\[C@@H]2C)cc1`: the activity, negative = inhibition was 8.84% [at 11.4 µM] (inactive).

`CCCC/C=C/C(NC(=O)c1ccccc1)c1ccccc1` (stereo unspecified): the AC50 entry was “inactive”.

As to `Cc1ccc(S(=O)(=O)NCc2ccccc2)cc1`, the AC50 result was “inactive”.

Regarding `CC(=O)NCCNc1cc(-c2ccccc2C(F)(F)F)ncn1`, the AC50 entry is “inactive”.

Consider `N#Cc1nc(COc2ccccc2Cl)oc1NCc1ccco1`, for which the AC50 is 2.82 µM (active).

Take `COc1ccc(-n2c(=O)c(-c3cc(F)cc(F)c3)nc3cnc(N4CCNCC4)nc32)cc1`: the AC50 entry is “inactive”.

On to `Cc1ccc(NC(=O)CN2C(=O)N/C(=C/c3ccc(C)o3)C2=O)cc1`, for which the AC50 entry is “inactive”.

For `C[C@@]12CC[C@@H]3c4ccc(O)cc4CC[C@H]3[C@H]1C[C@@H](O)[C@H]2O`, the AC50 result is “inactive”.

Turning to `COc1ccc(CSC2=C(C#N)C(=O)NC3(CCCCC3)S2)cc1`, the activity, negative = inhibition is -3.33% [at 11.4 µM] (inactive).

With `C[C@@H]1NC(=O)C/C=C\[C@@H](C)[C@@H]2C=C[C@H](O)[C@@H](COC(=O)[C@H](C)NC(=O)C/C=C\[C@@H](C)[C@@H]3C=C[C@H](O)[C@@H](COC1=O)O3)O2`, the activity, negative = inhibition is 9.45% [at 11.4 µM] (inactive).

For `CCOC(=O)C1C(=O)C=C(c2ccc(C)cc2)CC1c1ccco1` (stereo unspecified), the AC50 entry was “inactive”.

As to `O=C(Oc1ccccc1)N1CCC2(CC1)CN(c1ccccn1)C2`, the AC50 entry was “inactive”.

On to `COC(=O)N1CCC2(CCCN(C(=O)Nc3cccc(F)c3)C2)CC1`, for which the AC50 entry was “inactive”.

Take `Cc1cc(NC(=O)Nc2ccc(F)cc2)no1`: the AC50 entry was “inactive”.

Regarding `Cc1noc(C)c1COc1ccc(C(=O)NCC2CCCO2)cc1` (stereo unspecified), the AC50 result was “inactive”.

As to `O=c1cc(N2CCOCC2)oc2c(-c3ccccc3)cccc12`, the half-maximal activity concentration (AC50) entry is “inactive and 25.1 µM (active)”.

For the compound `O=C1C(=O)c2ccccc2C(O)=C1C(CCc1ccccc1)C1=C(O)c2ccccc2C(=O)C1=O`, the activity, negative = inhibition is -9.56% [at 11.4 µM] (inactive).

For the compound `CN(C)CCNC(=O)Cn1nc(-c2ccc(Cl)cc2)ccc1=O`, the AC50 result was “inactive”.

As for `CCN1C(=O)C2(SC(NC(C)=O)=NN2C(C)=O)c2cc(C)ccc21` (stereo unspecified), the AC50 entry is “inactive”.

As for `CN1CCc2cccc3c2[C@@H]1Cc1ccc(O)c(O)c1-3`, the AC50 result was “inactive”.

Consider `Cc1cc(Nc2ccc(Cl)cc2)nc(N)n1`, for which the AC50 result was “inactive”.

Consider `CCOC(=O)N1CCN(C(=O)CNCc2cccs2)CC1`, for which the AC50 is 3.98 µM (active).

On to `CCc1ccccc1NC(=S)NCc1ccc2c(c1)OCO2`, for which the AC50 is 1.26 µM (active).

Turning to `Fc1ccc(CN(C2=NCCN2)c2c(Cl)cccc2Cl)cc1`, the concentration at half-maximal activity (AC50) is 1.26 µM (active).

Turning to `CC(C)NC(=O)N1CCCC2(CCN(S(=O)(=O)c3ccccc3)CC2)C1`, the half-maximal activity concentration (AC50) is 0.316 µM (active).

Turning to `O=C(Nc1cccc2ccccc12)/C(=C/c1ccc([N+](=O)[O-])cc1)NC(=O)c1ccccc1`, the AC50 entry is “inactive”.

Take `CSc1nc(-c2ccc(C)cc2)[nH]c1S(=O)(=O)c1ccccc1`: the AC50 entry is “inactive”.

Consider `Cc1ccc(NC(=S)NC2CCCC2)cc1`, for which the AC50 result is “inactive”.

In the case of `O=C(c1ccc(CN2CCc3ccccc3C2)cc1)N1CCc2ccccc2C1`, the AC50 is 2 µM (active).

As to `CN1CCC(=C2c3ccccc3CCc3sccc32)CC1`, the concentration at half-maximal activity (AC50) is 1.26 µM (active).

On to `Cc1cnc(CNc2cc(-c3ccccc3C(F)(F)F)ncn2)cn1`, for which the AC50 entry is “inactive”.

Turning to `O=C(c1coc2ccccc2c1=O)N1CCN(c2cccc(C(F)(F)F)c2)CC1`, the AC50 entry was “inactive”.

As for `c1ccc(CCSc2nccn2-c2ccccc2)cc1`, the concentration at half-maximal activity (AC50) was 1.41 µM (active).

For `Clc1ccc(-c2nnc(-c3ccc(Br)cc3)c(N3CCSCC3)n2)cc1`, the AC50 result was “inactive”.

As for `Cc1nc(-c2cccnc2)sc1C(N)=O`, the AC50 result was “inactive”.

As for `CC1CCCC(NC(=O)c2n[nH]c(=O)c3ccccc23)C1C` (stereo unspecified), the AC50 result is “inactive”.

`CC(=O)Nc1ccc(N2C(=O)CC(c3ccccc3)CC2=O)cc1`: the AC50 result is “inactive”.

On to `COc1cc2nncc(SCc3ccc(Cl)c(Cl)c3)c2cc1OC`, for which the activity, negative = inhibition was 1.56% [at 11.4 µM] (inactive).

As for `CCOCC(=O)Nc1cc(C(=O)Nc2ccccc2)ccc1Cl`, the AC50 entry was “inactive”.

On to `COc1ccc2nc(SCC(=O)Nc3ccc4c(c3)OCCO4)[nH]c2c1`, for which the AC50 entry was “inactive”.

In the case of `CN1CCN(c2nc3cc(C(F)(F)F)ccc3n3cccc23)CC1`, the AC50 entry was “inactive”.

For `O=C(c1ccccc1)c1ccc2n1CC[C@H]2C(=O)O`, the AC50 entry is “inactive”.

Turning to `COc1cc(/C=C2/C(=N)N3C=CSC3=NC2=O)ccc1OCCCOc1c(C)cccc1C`, the AC50 entry is “inactive”.

Turning to `CCCC(=O)Nc1cc(-c2cn3cccnc3n2)ccc1OC`, the AC50 result is “inactive”.

Consider `O=[N+]([O-])c1ccc(C2CCCC/C2=N\OCc2cccc(F)c2)c([N+](=O)[O-])c1` (stereo unspecified), for which the AC50 entry was “inactive”.

Consider `CCc1ccc(C2=Nn3c(nnc3-c3cccs3)SC2)cc1`, for which the AC50 is 2.82 µM (active).

As to `COc1ccc(-c2nn(-c3ccccc3)cc2/C=N/NC(=O)c2ccc3c(c2)OCO3)cc1`, the AC50 result is “inactive”.

`CSc1cc(C)nc(NC(C)=O)n1`: the AC50 result is “inactive”.

As for `CNc1ncnc2c1ncn2[C@H]1C[C@@H](OP(=O)(O)O)[C@H](COP(=O)(O)O)O1`, the AC50 entry was “inactive”.

For the compound `C[C@H](N=C(NC#N)Nc1ccncc1)C(C)(C)C`, the AC50 result is “inactive”.

For `CCn1c(=O)[nH]c2ccccc2c1=O`, the AC50 entry was “inactive”.

`O=C(c1cccc(F)c1)N1CCC[C@@]2(CCN(c3ccccc3)C2)C1`: the AC50 entry is “inactive”.

In the case of `COc1ccc(C(=O)NC(C)c2cc(OC)c(OC)cc2Br)cc1` (stereo unspecified), the AC50 result is “inactive”.

Regarding `S=c1[nH]nc(CSCc2ccccc2Cl)n1-c1ccccc1`, the AC50 entry is “inactive”.

Consider `C=C(CC1([C@@H](NP(=O)(c2ccccc2)c2ccccc2)[C@H]2C[C@@H]2CCCC)CC1)c1ccccc1`, for which the AC50 entry is “inactive”.

As for `C[C@](N)(COP(=O)(O)O)C(=O)O`, the AC50 result is “inactive”.

On to `COc1cccc(C2C3=C(CC(C)(C)CC3=O)OC(N)=C2[N+](=O)[O-])c1` (stereo unspecified), for which the AC50 entry was “inactive”.

In the case of `CN1C(=C2C(=O)OC(C)(C)OC2=O)Sc2ccccc21`, the AC50 result is “inactive”.

In the case of `O=C(Nc1cc(-c2nc3ccccc3s2)ccc1Cl)c1ccc2c(c1)OCO2`, the AC50 entry was “inactive”.

For the compound `Oc1cc2c(cc1O)CN(C(=S)NCCc1ccc(Cl)cc1)CCC2`, the AC50 is 12.6 µM (active).

As to `CCC(CC)C(=O)NCCN1CCN(C(=O)C(CC)CC)CC1`, the AC50 entry was “inactive”.

Regarding `O=c1c(-c2ccc(F)cc2)nc2cnc(N3CCOCC3)nc2n1C1CC1`, the AC50 entry is “inactive”.

In the case of `N#Cc1cccc(NC(=O)N2CCC3(CC2)CCN(C(=O)c2ccco2)CC3)c1`, the AC50 result is “inactive”.

On to `CN1Cc2c(N)cccc2[C@H](c2ccccc2)C1`, for which the concentration at half-maximal activity (AC50) is 31.6 µM (active) and 6.31 µM (active).

Regarding `N#C[C@H](Cc1ccc(O)cc1)c1ccc(O)cc1`, the AC50 result was “inactive”.

Regarding `COCc1nnc(NC(=O)c2ccc(S(=O)(=O)N3CCCCCC3)cc2)o1`, the AC50 result is “inactive”.

In the case of `COc1cccc(Nc2ncc3nc(CCc4ccccc4)c(=O)n(C4CC4)c3n2)c1`, the AC50 result was “inactive”.

Turning to `COc1ccc(/C=C\C(=O)Nc2ccccc2C(=O)O)cc1OC`, the AC50 entry is “inactive”.

As to `O=C(NCCCn1ccnc1)Nc1ccc(Cl)cc1`, the concentration at half-maximal activity (AC50) was 1.58 µM (active).

Turning to `CC(=O)c1cccc(NC(=O)Oc2ccccc2)c1`, the AC50 entry was “inactive”.

With `Cc1ccc(C(=O)N2CCN(C3c4cccc5cccc(c45)C3NS(=O)(=O)c3ccccc3)CC2)cc1` (stereo unspecified), the half-maximal activity concentration (AC50) is 2.82 µM (active).

With `CCc1ccc(N2C(=O)/C(=C/c3cccs3)N(CC(=O)OC)C2=S)cc1`, the AC50 was 0.794 µM (active).

Regarding `Cc1nc2cncnc2n(C2CC2)c1=O`, the AC50 result is “inactive”.

With `O=C(CCn1c(=O)[nH]c2ccsc2c1=O)Nc1ccc(F)c(F)c1`, the AC50 entry was “inactive”.

As for `COC(=O)c1nnn(Cc2ccccc2)c1N`, the AC50 result is “inactive”.

With `CCn1c(=O)c2c(O)cc(=O)oc2c2ccccc21`, the AC50 result is “inactive”.

`O=C(c1ccco1)N1CCC2(CCCN(c3ccccc3)C2)CC1`: the AC50 result was “inactive”.

Turning to `Cc1ccc(NC(=O)c2ccc(CSc3nnc(-c4ccncc4)n3C)cc2)cc1`, the AC50 result was “inactive”.

Take `COc1ccc2c(c1)N(C[C@@H](C)CN(C)C)c1ccccc1S2`: the AC50 is 0.0631 µM (active).

Take `Cc1ccccc1/C=C1\OC(=O)c2ccccc21`: the AC50 result is “inactive”.

With `CCC(Sc1nc(=O)cc(N)n1CCc1ccccc1)C(=O)Nc1ccccc1C#N` (stereo unspecified), the AC50 was 15.8 µM (active).

Consider `CCn1c(=O)c2[nH]c(-c3ccccc3)nc2n(CC)c1=O`, for which the AC50 result was “inactive”.

Regarding `Cc1cc(N(CN2CCCC2=O)C(=O)c2ccc(F)cc2)no1`, the AC50 entry was “inactive”.

For the compound `CCn1c(SCC(=O)Nc2sc3c(c2C#N)CCC(C(C)(C)C)C3)nnc1-c1ccco1` (stereo unspecified), the AC50 entry is “inactive”.

As for `COc1ccc(OC)c(NC(=O)CC(Cc2ccccc2OC)C(=O)O)c1` (stereo unspecified), the AC50 result was “inactive”.

`CN(C)C(=O)c1ccc(-c2nc(NC3CCNCC3)c3ccccc3n2)cc1`: the AC50 entry is “inactive”.

`CCCCC/C=C\C[C@H](O)/C=C\c1cccc(C[C@H](O)CCCCO)n1`: the AC50 entry was “inactive”.

Take `Cc1ccc(S(=O)(=O)N[C@H]2COC(=O)CC=C[C@@H](C)[C@H]3C=C[C@H](O)[C@@H](COC(=O)CC=C[C@H]2C)O3)cc1`: the activity, negative = inhibition is -6.53% [at 11.4 µM] (inactive) and 13.3% [at 11.4 µM] (inactive).

On to `CCC1=NN(C(=O)CCc2ccccc2)C(O)(C(F)(F)F)C1` (stereo unspecified), for which the AC50 result was “inactive”.

Take `COc1ncc2nc(CCc3ccccc3)c(=O)n(CCc3ccccc3)c2n1`: the AC50 entry was “inactive”.

On to `COC(=O)c1sccc1NC(=O)c1cc(-c2ccc(C)cc2C)nc2ccccc12`, for which the AC50 entry was “inactive”.

As to `CCn1c(SCc2ccc(Cl)cc2Cl)nc2nc3c(cc2c1=O)CCCC3`, the AC50 is 1.26 µM (active).

As to `CSCC[C@H](NC(=O)c1nn(C)c(=O)c2ccccc12)c1nc2ccccc2[nH]1`, the AC50 result is “inactive”.

In the case of `c1ccc(-c2noc(-c3ccc4ccccc4c3)n2)cc1`, the AC50 entry was “inactive”.

On to `COc1ccc(C(=O)N2CCC3(CCCN(C)C3)CC2)cc1`, for which the AC50 result is “inactive”.

The AC50 is the midpoint of the concentration-response curve, whichever way the signal moves.
